Measured values from PubChem BioAssay.
Inconclusive results are not listed.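 The calls were made as follows, unless noted: active = RAM network inhibition above 8.4% in each of two replicates, 3 SD over the compound average; inconclusive = above 8.4% inhibition in only one replicate; inactive = 8.4% inhibition or less in each replicate.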

How the values were obtained:
[1] = S. cerevisiae growth inhibition in permissive medium (OD615), pilot counter-assay for S. cerevisiae lifespan shortening project, permissive growth control (AID 705;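 active = growth inhibition above 25% in both replicates, a cutoff set 3 SD above the mean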); conditions: OD615, 24 h, at 10 µM, stronger effect = higher value
[2] = S. cerevisiae growth inhibition in restrictive medium, OD615, pilot screen, restrictive growth control, yeast lifespan reduction project (AID 706;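 active = growth inhibition above a set limit, 3 SD over mean compound inhibition, in both replicates, cut at about 43% in these data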;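 also: modified DeaD lifespan yeast strain shifted to restrictive glucose medium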); conditions: OD615, 48 h, at 10 µM, stronger effect = higher value
[3] = doxorubicin toxicity protection in MRP-1 cells – H69AR cells, CellTiter-Glo, duplicate, MRP-1 activator project, pilot screen (AID 807;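 active = viability increase at or above a cutoff of the median across tested compounds plus 3 SD, cut at about 8.5% in these data, passing the limit was not always enough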;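 also: compound pretreatment 18-22 h then 72 h combined with doxorubicin; 0% = doxorubicin alone and 100% = vehicle without doxorubicin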); conditions: H69AR viability with doxorubicin, CellTiter-Glo luminescence; at 10 µM; stronger effect = higher value
[4] = viability of HCT116 without oncogenic beta-catenin – human colon tumor cells, pilot screen (AID 823;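 active = cell viability at or below a set limit in both duplicate runs, the limit being the all-compound median minus 4 SD, cut at about 23% in these data, passing the limit was not always enough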;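 also: 0% = wells killed by 20 µM Hyamine and 100% = untreated DMSO cell wells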); conditions: HCT116 beta-catenin knockout viability, CellTiter-Glo, 60 h; at 10 µM; stronger effect = lower value
[5] = viability of PTEN-null HCT116 cells – cell-based, HCT116 clonal line, CellTiter-Glo, pilot screen (AID 824;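 active = viability at or below 27.92% in each of two runs, the all-compound median minus 4 SD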;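 also: 0% = 20 µM Hyamine control and 100% = vehicle cell control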); conditions: HCT116 PTEN-deleted viability, 60 h, at 10 µM, stronger effect = lower value
[6] = RAM pathway blockade in budding yeast – dse1pr::URA3 reporter, 5-FOA selection, pilot screen (AID 869;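 active = inhibition over a set limit, the all-compound mean plus 3 SD, in both replicate runs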;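 also: 0% = DMSO wells with no growth and 100% = 10 µM 1-NA-PP1 with full growth; RAM network block rescues cells from 5-FOA so hits raise OD615 growth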); conditions: S. cerevisiae dse1pr::URA3 5-FOA growth, OD615, 2 d, at 10 µM, stronger effect = higher value
[7] = RAM signaling pathway blockade in yeast – S. cerevisiae, Pdr1DBD-CYC8 efflux-inhibited sensitized strain, primary screen (AID 1298);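 also: 0% = DMSO untreated cells without growth and 100% = 10 µM 1-NA-PP1 full growth; higher means more yeast growth rescued from 5-FOA killing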; conditions: S. cerevisiae cbk1-as DSE1-URA3 strain, 5-FOA growth OD615, 2 d; at 50 µM; stronger effect = higher value

C=C(C)c1cccc(C(C)(C)NC(=O)NC2CN3CCC2CC3)c1 (stereo not given)
inactive: growth inhibition [1] -5.2% | growth inhibition [2] 2.09% | viability increase [3] -1.24% | viability [4] 94.4% | viability [5] 93.9% | inhibition [6] -0.575% | RAM network inhibition [7] 0.82%

CCOC(=O)C1SC2(C(F)(F)C(F)F)CC1(O)c1c(c(OC)c3occc3c1OC)O2 (stereo not given)
inactive: growth inhibition [1] -4.93% | growth inhibition [2] -26.4% | viability increase [3] -0.89% | viability [4] 98.4% | viability [5] 86.9% | inhibition [6] 1.6% | RAM network inhibition [7] 6.2%

C=Cn1ccnc1P(=S)(c1nccn1C=C)C1CCCCC1
inactive: growth inhibition [1] 0.2% | growth inhibition [2] -2.3% | viability increase [3] -1.76% | viability [4] 92.3% | viability [5] 93.1% | inhibition [6] 0.82% | RAM network inhibition [7] 3.48%

CN1CCN(c2ncnc3ccc(Br)cc23)CC1
inactive: growth inhibition [1] -1.88% | growth inhibition [2] 5.46% | viability increase [3] -1.88% | viability [4] 94.2% | viability [5] 98.4% | inhibition [6] -0.575% | RAM network inhibition [7] 2.92%

CN1CC=C(c2c[nH]c3ccccc23)CC1
inactive: growth inhibition [1] 0.43% | growth inhibition [2] 10.4% | viability increase [3] -3.51% | viability [4] 92% | viability [5] 92.5% | inhibition [6] -0.185% | RAM network inhibition [7] -1.66%

CCC(=O)N1CC(=O)Nc2ccc(F)cc2C1c1ccccc1 (stereo not given)
inactive: growth inhibition [1] -9.43% | growth inhibition [2] -11.4% | viability increase [3] -1% | viability [4] 92.2% | viability [5] 90.9% | inhibition [6] 2.25% | RAM network inhibition [7] 3.64%

O=C(Nc1ccccc1OC(=O)N1CCCCC1)N1CCCCC1
inactive: growth inhibition [1] -8.28% | growth inhibition [2] -4.06% | viability increase [3] -2.07% | viability [4] 97.4% | viability [5] 100% | inhibition [6] 0.8% | RAM network inhibition [7] 3.27%

O=C(CN1CC(c2ccccc2)CC1=O)Nc1ccc(F)cc1 (stereo not given)
inactive: growth inhibition [1] -15.6% | growth inhibition [2] -4.88% | viability increase [3] -3.89% | viability [4] 101% | viability [5] 99.2% | inhibition [6] -0.44% | RAM network inhibition [7] 0.85%

Cc1cc(C)n2c(Br)c(CN3CC4CC(C3)c3cccc(=O)n3C4)nc2n1 (stereo not given)
inactive: growth inhibition [1] -3.02% | growth inhibition [2] -5.3% | viability increase [3] -2.43% | viability [4] 90.9% | viability [5] 105% | inhibition [6] 1.09% | RAM network inhibition [7] -0.1%

O=C1OCCN1P(=O)(c1ccccc1)c1ccccc1
inactive: growth inhibition [1] -6.19% | growth inhibition [2] 2.02% | viability increase [3] -0.69% | viability [4] 98.4% | viability [5] 98% | inhibition [6] 0.445% | RAM network inhibition [7] -1.04%

c1ccc2sc(C3CCCNC3)nc2c1 (stereo not given)
inactive: growth inhibition [1] -10.6% | growth inhibition [2] -19.7% | viability increase [3] -1.16% | viability [4] 97.6% | viability [5] 97.4% | inhibition [6] 2.33% | RAM network inhibition [7] 0.56%

CN(C)C(=O)Oc1ccc(-c2nnco2)cc1
inactive: growth inhibition [1] 0.38% | growth inhibition [2] -1.25% | viability increase [3] 1.79% | viability [4] 104% | viability [5] 99.7% | inhibition [6] 1.48% | RAM network inhibition [7] 0.73%

CC12CCC(=O)C=C1CCC1C2CCC2(C)C(O)CCC12 (stereo not given)
inactive: growth inhibition [1] 5.38% | growth inhibition [2] 6.93% | viability increase [3] -3.17% | viability [4] 89.5% | viability [5] 94% | inhibition [6] 0.475% | RAM network inhibition [7] 1.32%

Nc1ccccc1C(=O)c1ccccc1
inactive: growth inhibition [1] -0.69% | growth inhibition [2] -1.46% | viability increase [3] -1.42% | viability [4] 90.9% | viability [5] 88.7% | inhibition [6] 0.55% | RAM network inhibition [7] 2.5%

Cc1nc2cc(C(F)(F)F)ccc2n1C1CCN(Cc2nnnn2Cc2cccs2)CC1
inactive: growth inhibition [1] -11.3% | growth inhibition [2] -18.3% | viability increase [3] -6.21% | viability [4] 76.1% | viability [5] 67.6% | inhibition [6] 1.01% | RAM network inhibition [7] -0.01%

CCN(c1ccc(C(O)(C(=O)OC)C(F)(F)F)cc1)S(=O)(=O)c1ccccc1 (stereo not given)
inactive: growth inhibition [1] -4.31% | growth inhibition [2] -3.91% | viability increase [3] 0.9% | viability [4] 99.4% | viability [5] 102% | inhibition [6] -0.62% | RAM network inhibition [7] 4.74%

CC(CO)(CO)N=Cc1c(O)n(-c2cccc3ccccc23)c(=O)[nH]c1=O
inactive: growth inhibition [1] -9.27% | growth inhibition [2] -18.2% | viability increase [3] -1.01% | viability [4] 95.8% | viability [5] 99% | inhibition [6] 0.52% | RAM network inhibition [7] 4.06%

COc1ccc2nc(NC(=O)CCc3nc(C4=CCN(C)CC4)no3)sc2c1
inactive: growth inhibition [1] -7.66% | growth inhibition [2] 2.61% | viability increase [3] -2.1% | viability [4] 79.2% | viability [5] 91.7% | inhibition [6] 2.04% | RAM network inhibition [7] 5.11%

C=Cn1ccnc1P(=S)(c1c(C)nn(-c2ccccc2)c1C)c1nccn1C=C
inactive: growth inhibition [1] 0.15% | growth inhibition [2] 13.2% | viability increase [3] -2.8% | viability [4] 93.8% | viability [5] 90.2% | inhibition [6] 1.75% | RAM network inhibition [7] 5.43%

CN(C(=O)Oc1cccc2cccnc12)c1ccccc1
inactive: growth inhibition [1] -2.11% | growth inhibition [2] 3.21% | viability increase [3] -0.61% | viability [4] 91% | viability [5] 90.1% | inhibition [6] 0.415% | RAM network inhibition [7] 2.67%
